Screening data (PubChem)
VLA-4 inh – inhibition in a human VLA-4 binding assay | inhibition, % (about 7 µM as worked out from the volumes in the protocol) | 330,000 tested, 0.2% active | AID 2557 | VLA-4 expressing cells, ligand binding flow cytometry | P13612; in the data active = inhibition above about 50%
m5-HT2A agonist – agonists of mouse serotonin 5-HT2A receptor (HTR2A); 360,000 tested, 0.66% active; CHO-K1 mHTR2A beta-arrestin complementation, luminescence; percent of 30 µM serotonin response; activation, % at 7.6 µM; P35363; AID 624169;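 active = activation above a run cutoff, the mean activation of all tested compounds plus 3 SD, cut at about 14% in these data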;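 note: 0% = plate median of compound wells and 100% = 30 µM serotonin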
Target sequence (P35363 whole entry, looked up): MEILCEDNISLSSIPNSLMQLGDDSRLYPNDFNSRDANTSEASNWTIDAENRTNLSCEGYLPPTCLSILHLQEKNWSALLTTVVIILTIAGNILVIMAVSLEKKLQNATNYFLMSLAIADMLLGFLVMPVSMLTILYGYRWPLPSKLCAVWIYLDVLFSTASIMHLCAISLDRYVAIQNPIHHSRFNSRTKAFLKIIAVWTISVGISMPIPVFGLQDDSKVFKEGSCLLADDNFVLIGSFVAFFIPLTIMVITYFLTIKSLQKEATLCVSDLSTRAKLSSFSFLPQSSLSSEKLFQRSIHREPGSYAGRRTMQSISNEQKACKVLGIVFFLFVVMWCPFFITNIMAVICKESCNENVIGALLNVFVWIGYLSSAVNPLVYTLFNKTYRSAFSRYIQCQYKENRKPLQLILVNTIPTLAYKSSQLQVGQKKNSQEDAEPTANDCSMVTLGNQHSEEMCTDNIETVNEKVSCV
MEX-5 binding – C. elegans MEX-5 TCR-2 RNA binding activity. Q9XUB2. MEX-5/FITC-TCR2 RNA binding, fluorescence polarization; active compounds read low. activity score (negative = inhibition of binding), % at 10 µM. 300,000 tested, 0.38% active. AID 1832;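 active = inhibition past about -25% in most replicates, and total fluorescence under double the plate's negative control median, limit read from the data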;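 note: 0% = DMSO and -100% = 5 µM competing unlabeled TCR2 RNA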
Granule exo inh – lytic granule exocytosis inhibition; TALL-104 LAMP-1 surface exposure, flow cytometry; cells stimulated with thapsigargin and PMA; inhibition, % at 10 µM; 360,000 tested, 0.66% active; AID 651702;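 active = inhibition above about 55%, limit read from the data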
V-ATPase pHluor – regulators of yeast V-ATPase proton transport; S. cerevisiae, pHLuorin cytosolic pH fluorescence; response, % at 10 µM; 350,000 tested, 0.37% active; AID 504577; in the data active = response mostly above about 7.3%, no sharp cut-off; inactive = mostly below about 5.4%; note: actives read high
JMJD2C inh – inhibitors of human GASC-1 (JMJD2C) demethylase; Q9H3R0; GST-JMJD2C(1-420) H3K9me3 demethylation, DELFIA europium; inhibition, % at 2.35 µM; 330,000 tested, 0.069% active;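 active = more than half of a compound's replicate wells show inhibition beyond 50%, single wells judged on their own value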;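 note: signal counts dimethyl H3K9 product captured on neutravidin plate; 0% = median of DMSO wells and 100% = 0.3 times that DMSO median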
Exocytosis CP01 – blocks lytic granule exocytosis; shares compounds with Granule exo inh; TALL-104 cells, LAMP-1 externalization, flow cytometry; stimulated with PMA plus thapsigargin; inhibition, % at 10 µM; 1,500 tested, 11% active; AID 651954; in the data active = inhibition above about 60%;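 note: 0% = stimulated vehicle wells and 100% = unstimulated wells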
* marks the source's active call; other numbers are inactive results; ? = inconclusive; / = no result shown. Sampled rows, rich in hits. Any-hit rate of the full collection: about 2.2%.

SMILES | VLA-4 inh | m5-HT2A agonist | MEX-5 binding | Granule exo inh | V-ATPase pHluor | JMJD2C inh | Exocytosis CP01
Cc1cccc(OCC(=O)NCC(=O)N/N=C/c2cc(Br)cc(Br)c2O)c1 | 5 | 3 | 0 | 29 | -2 | 7 | /
COCCCNC(=O)c1ccccc1N(Cc1ccccc1)S(=O)(=O)c1ccccc1 | 8 | 5 | 1 | 69* | 2 | 2 | -5
COc1ccccc1/C=C/CN1CCCC(CO)(CCc2ccccc2)C1 (stereo not given) | -13 | -9 | 2 | 58* | 3 | -26 | -5
CCCCc1c(-c2ccc(OC)cc2)ncn1CCc1ccccc1OC | / | -10 | / | 82* | / | / | 27
CC(C)C(NC(=O)c1c(F)cccc1F)C(=O)NC1CC(C)(C)NC(C)(C)C1 (stereo not given) | -2 | -3 | -3 | 7 | -2 | 7 | /
COc1ccc(C(=O)C2CCCN(Cc3ccc4c(c3)OCCO4)C2)cc1F (stereo not given) | 4 | 10 | 3 | 1 | 0 | -3 | /
O=C(COC(=O)Cc1c[nH]c2ccccc12)NC1CCCCC1 | -2 | -3 | 2 | 77* | 0 | -8 | -3
NS(=O)(=O)c1ccc(CNC(=O)Cc2ccccc2F)cc1 | 2 | 0 | / | -1 | 8 | -7 | /
Cc1ccccc1N1CCN(C(=O)NCc2cccc(Cl)c2)CC1 | 6 | -5 | 2 | 86* | 0 | 11 | -4
CC1CCN(c2nc(-c3ccccc3O)nc3ccccc23)CC1 | -8 | -1 | 3 | 59* | 1 | 12 | -15
COc1ccccc1NC(=O)c1cc(S(=O)(=O)N2CCc3ccccc32)ccc1F | -6 | 4 | 1 | 74* | 4 | -12 | -12
CCCNC(=O)C1(C)CCCN(C(=O)Cc2cccc(OC)c2)C1 (stereo not given) | / | -4 | / | -3 | / | / | /
Cc1ccc(C)c(N2CCN(CCCNC(=O)Cn3c(=O)c4cccn4c4cccnc43)CC2)c1 | 16 | -8 | 4 | 75* | 1 | 17 | -12
CCCCCC/C=C/c1ccc(OC)c([C@H]2[C@H]3C=CC[C@@H](C)[C@@H]3C(=O)N2Cc2ccccc2)c1 | 2 | 6 | 0 | 67* | 5 | 2 | -3
CCOC(=O)Nc1ccc2c(c1)N(C(=O)CCN(CC)CC)c1ccccc1S2=O (stereo not given) | 1 | -1 | -1 | 73* | 4 | -13 | -8
O=S(=O)(c1ccccc1F)N1CCN(CC(O)c2ccccc2)CC1 (stereo not given) | 0 | -6 | -2 | 80* | -4 | -1 | -4
COc1ccccc1N(CC(=O)Nc1ccc2c(c1)OCCO2)S(=O)(=O)c1ccc(C)cc1 | 4 | 1 | 2 | 73* | -3 | 2 | -10
Cc1cc(-c2ccc([N+](=O)[O-])cc2)nc2ccccc12 | 12 | -4 | 1 | 1 | -2 | 0 | /
CC(C)CCNC(=O)C1CC2Cn3c(nc4cc(Cl)c(Cl)cc43)C2N1C (stereo not given) | -7 | 1 | 0 | 62* | -1 | 3 | -12
CCCS(=O)(=O)Nc1ccc(Nc2c3ccccc3nc3ccccc23)c(OC)c1 | / | -5 | / | 78* | 11 | / | 89*
O=C(NCCC1=CCCCC1)C1CC(=O)N(Cc2ccccc2)C1 (stereo not given) | -13 | -2 | 1 | -2 | 4 | 9 | /
Cc1ccc(OCCNC(=O)CNC(=O)c2ccc3c(c2)OCO3)cc1 | 4 | 4 | 1 | -3 | -1 | -6 | /
CCOc1ccc(NC(=O)COc2ccc(-n3cnnn3)cc2)cc1 | 3 | -3 | / | 0 | 2 | 9 | /
COc1ccccc1-n1c(C)c2c(OC)cccc(=O)c2c1C | 8 | 0 | 1 | 1 | -1 | 5 | /
O/C=c1\ccc2cccc3nc(C(F)(F)F)nc1c23 | -307 | 2 | ? | -17 | 4 | -19 | /
O=[N+]([O-])c1ccc(N2N=C(c3ccccc3)CC2c2ccccc2O)cc1 (stereo not given) | -151 | -7 | -1 | 58* | -2 | -3 | 28
CCN1C(=O)c2cccc3c(S(=O)(=O)N4CCCC4C(=O)O)ccc1c23 (stereo not given) | -2 | 1 | 0 | 60* | 1 | -4 | -13
